Compound activity from PubChem.
A selection: hits, their analogues and other compounds. The true share with any hit is near 3.4%.
GPR151 ag – activators of human GPR151, primary screen, cell-based, PathHunter beta-arrestin, luminescence; G-protein coupled receptor 151 (Homo sapiens), Q8TDV0; PathHunter beta-arrestin GPR151 cells; activation, % at 11.2 µM; 650,000 tested, 1% active; AID 1508602, 2020; in the data active = activation above about 4.9%;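 also: 0% = median of compound wells and 100% = cells with positive control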
Target sequence (Q8TDV0 whole entry, looked up): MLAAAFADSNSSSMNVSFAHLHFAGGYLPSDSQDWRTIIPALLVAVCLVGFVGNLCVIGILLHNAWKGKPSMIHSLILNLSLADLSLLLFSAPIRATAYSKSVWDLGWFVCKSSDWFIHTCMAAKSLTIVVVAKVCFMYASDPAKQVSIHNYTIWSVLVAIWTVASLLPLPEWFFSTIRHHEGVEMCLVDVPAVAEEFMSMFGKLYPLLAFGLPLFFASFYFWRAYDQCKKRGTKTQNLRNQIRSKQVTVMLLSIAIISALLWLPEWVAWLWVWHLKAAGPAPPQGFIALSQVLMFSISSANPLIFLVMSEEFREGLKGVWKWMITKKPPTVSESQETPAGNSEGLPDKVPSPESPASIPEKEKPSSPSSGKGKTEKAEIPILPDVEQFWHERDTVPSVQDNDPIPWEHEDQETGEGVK
FBW7 act – FBW7 E3 ligase activators, primary screen, biochemical, AlphaScreen, human | F-box/WD repeat-containing protein 7 (Homo sapiens), Q969H0 | AlphaScreen FBW7–phospho-cyclin E peptide binding, activator screen | normalized activity (activation), % at 26.1 µM | 650,000 tested, 0.13% active | AID 1259310, 2017; in the data active = normalized activity above about 1.9%;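 also: purified mutant Fbw7 with reduced substrate affinity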
MITF primary – MITF inhibitors, primary screen, biochemical, AlphaScreen, human; Microphthalmia-associated transcription factor (Homo sapiens), O75030; AlphaScreen MITF homodimerization, bead proximity signal; AID 1259374, 2018; 650,000 tested, 0.91% active; inhibition, % at 2.6 µM; in the data active = inhibition above about 50%;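 also: 0% = vehicle wells with protein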
TEAD-YAP inh – TEAD-YAP interaction inhibition, primary screen, TEAD-YAP interaction inhibitor project, luminescence, HEK-TIYL cells; TEAD-Gal4/YAP UAS-luciferase luminescence; AID 1259422, 2018; 640,000 tested, 1.4% active; inhibition, % at 9.12 µM; in the data active = inhibition above about 32%;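 also: 0% = median of test compound wells and 100% = reference inhibitor wells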
GPR151 conf act – GPR151 activators, triplicate retest, confirmation, cell-based, PathHunter beta-arrestin, luminescence. shares compounds with GPR151 ag. GPR151 PathHunter beta-arrestin cells, 90 min; % of EA-reagent control over plate median. activation, % at 11.2 µM. 6,700 tested, under 10 active;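 active = mean percent activation across replicates above the confirmation screen cutoff of 4.91%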
GPR119 counter – GPR119 activators in beta-arrestin cells, counter-screen for GPR151 activator project, cell-based, PathHunter beta-arrestin, luminescence, triplicate; shares compounds with GPR151 ag; 90 min; 0 = compound-well median, 100 = enzyme-acceptor control; activation, % at 11.2 µM; 6,700 tested, 0.3% active; AID 1508611, 2020;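 active = mean percent activation in the counterscreen above 29.09%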;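 also: counterscreen on off-target GPR119 to flag nonselective hits from the GPR151 activator screen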
The depositor's hits bear a star; x = no result shown.

SMILES | GPR151 ag | FBW7 act | MITF primary | TEAD-YAP inh | GPR151 conf act | GPR119 counter
CN(C)N1C(N)=C(C#N)C(c2ccc3ccccc3c2)C2=C1CCCC2=O (stereo not drawn) | 5.9* | 0 | 1 | 2 | 0 | 16
CC(=O)Oc1ccc(C(=O)Nc2cccc(F)c2)cc1 | -4 | 0 | -7 | -41 | x | x
O=C(Nc1ccccc1)c1ccc(N2C(=O)C3C4C=CC(C4)C3C2=O)cc1 (stereo not drawn) | 5.0* | 0 | -1 | -52 | 1 | 13
CS(=O)(=O)N1CCC(Oc2ccc(-c3ccc(C#N)cc3)cc2)CC1 | 12* | 0 | -6 | 7 | -1 | -6
COC(=O)c1cc(-c2ccc(NC(C)=O)cc2)nc2ccccc12 | -1 | 0 | -11 | -12 | x | x
Cc1ccc(-c2noc(CN(C(=O)CCN3C(=O)c4ccccc4C3=O)C(C)C)n2)cc1 | 5.1* | 0 | 13 | 5 | -1 | -9
COc1ccc(OC)c(NC(=O)c2nn(-c3ccc(OC)cc3OC)c(=O)c3ccccc23)c1 | 8.7* | 0 | 14 | 10 | -1 | -1
O=C(NCCCSc1ccc(Br)cc1)Nc1ncccn1 | 5.2* | 0 | 8 | 10 | 1 | 7
CC(C)(C)NC(=O)C(c1cccs1)N(CCc1ccccc1)C(=O)c1csnn1 (stereo not drawn) | -1 | 0 | 26 | -1 | x | x
CCOCCOC(=O)C1=C(C)Nc2ccc(C)cc2S1 | 13* | 0 | 9 | 2 | 1 | 11
CC(=O)Nc1ccc(S(=O)(=O)N(C)Cc2ccccc2)cc1 | 1 | 0 | -11 | 0 | x | x
Cc1cc(C)cc(OCC(=O)OCc2c(C)noc2C)c1 | 2 | 0 | 9 | -1 | x | x
CC1CCCC(NCc2c(C(=O)O)n(Cc3ccccc3F)c3ccccc23)C1C (stereo not drawn) | 13* | 0 | 3 | 2 | -1 | -10
O=C1NC(=Nc2ccccc2)S/C1=C/c1ccccc1 | 1 | 0 | 1 | -5 | x | x
COc1ccc(CCn2c(SCC(=O)c3ccc(F)cc3)nc3ccccc3c2=O)cc1OC | 5.4* | 0 | 1 | -1 | 1 | 9
COc1ccc(NC(=S)NC(=O)c2ccc3c(c2)OCO3)c([N+](=O)[O-])c1 | 7.0* | 0 | 4 | 2 | -1 | -11
CCOC(=O)c1c(-c2ccccc2)csc1NC1=NS(=O)(=O)c2ccccc21 | 0 | 0 | 16 | 1 | x | x
CCOC(=O)c1sc2ncn(/N=C/N(C)C)c(=O)c2c1C | 7.1* | 0 | 5 | 9 | 1 | 4
CCCSc1nc2c(c(=O)[nH]c(=O)n2C)n1CC(O)Oc1cccc2ccccc12 (stereo not drawn) | 6.2* | 0 | 11 | 10 | 0 | -8
Cc1ccccc1-c1nc(SC(C)C(=O)O)c2c(=O)n(C)c(=O)n(C)c2n1 (stereo not drawn) | -1 | 0 | 5 | -1 | x | x
O=C(C1CCN(C2CCN(Cc3ccc4c(c3)OCCO4)CC2)CC1)N1CCCC1 | -1 | 0 | -14 | 4 | x | x
COc1cc(/C=C2\C(=O)N(c3ccc(C(=O)OC(C)C)cc3)N=C2C)ccc1O | -1 | 0 | 2 | -14 | x | x
N#Cc1ccc(COC(=O)c2ccccn2)cc1 | 5.0* | 0 | 28 | 7 | 0 | -5
CCCCc1ccc(C2=N/C(=C\c3ccccc3)C(=O)O2)cc1 | 6.4* | 0 | 1 | -2 | 0 | -10
CCCC1=NN2C(=N)/C(=C/c3cc(Cl)c(OCc4ccccc4F)c(OCC)c3)C(=O)N=C2S1 | -1 | 0 | 22 | 3 | x | x
Cc1cnc(Nc2ccc3ncccc3c2)nc1NCCN(C(C)C)C(C)C | 5.4* | 0 | -4 | 4 | 1 | 3
C=CCSc1nc2c(c(=O)[nH]c(=O)n2C)n1Cc1cccc(Br)c1 | 1 | 0 | -5 | -14 | x | x
